# Test results published in the supplement of paper PMC9694430.
# Structures can show the parent of a compound that is named as a salt.
# Key:
# Assay in all cases: thermal shift delta Tm vs DMSO control; higher = stronger stabilization (binding)
# Conditions in all cases: 12.5 µM; protein concentration 2 µM
# LOC_OS01G57100-cb003 = test system: LOC_OS01G57100-cb003
# In short: (§1)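 Rice kinase domain constructs, made in E. coli and purified, were placed in 96-well plates at 2 μM in 19.5 μl of 100 mM potassium phosphate pH 7.5, 150 mM NaCl, 10% glycerol and 5 × SYPRO Orange, with compound in DMSO. A temperature ramp from 25°C to 95°C at 0.05°C/s was used for differential scanning fluorimetry. The melting temperature shift is a triplicate mean compared with DMSO-only protein, derived from Boltzmann fits.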
# LOC_OS01G60330-cb001 = test system: LOC_OS01G60330-cb001
# In short: as §1
# LOC_OS01G60700-cb002 = test system: LOC_OS01G60700-cb002
# In short: as §1
# LOC_OS01G63280-cb003 = test system: LOC_OS01G63280-cb003
# In short: as §1
# LOC_OS01G67340-cb003 = test system: LOC_OS01G67340-cb003
# In short: as §1
# LOC_OS01G70970-cb002 = test system: LOC_OS01G70970-cb002
# In short: as §1
# LOC_OS02G07810-cb001 = test system: LOC_OS02G07810-cb001
# In short: as §1
# LOC_OS02G08530-cb003 = test system: LOC_OS02G08530-cb003
# In short: as §1
# LOC_OS02G14120-cb001 = test system: LOC_OS02G14120-cb001
# In short: as §1
# LOC_OS02G17970-cb001 = test system: LOC_OS02G17970-cb001
# In short: as §1
# LOC_OS02G45750-cb003 = test system: LOC_OS02G45750-cb003
# In short: as §1
# LOC_OS02G54510-cb004 = test system: LOC_OS02G54510-cb004
# In short: as §1
# LOC_OS03G04050-cb001 = test system: LOC_OS03G04050-cb001
# In short: as §1
# LOC_OS03G12390-cb001 = test system: LOC_OS03G12390-cb001
# In short: as §1
# LOC_OS03G27990-cb004 = test system: LOC_OS03G27990-cb004
# In short: as §1
# LOC_OS03G50450-cb001 = test system: LOC_OS03G50450-cb001
# In short: as §1
# LOC_OS03G50810-cb003 = test system: LOC_OS03G50810-cb003
# In short: as §1
# LOC_OS04G35114-cb001 = test system: LOC_OS04G35114-cb001
# In short: as §1
# LOC_OS04G38480-cb003 = test system: T1, LOC_OS04G38480-cb003
# T1 sequence (whole entry): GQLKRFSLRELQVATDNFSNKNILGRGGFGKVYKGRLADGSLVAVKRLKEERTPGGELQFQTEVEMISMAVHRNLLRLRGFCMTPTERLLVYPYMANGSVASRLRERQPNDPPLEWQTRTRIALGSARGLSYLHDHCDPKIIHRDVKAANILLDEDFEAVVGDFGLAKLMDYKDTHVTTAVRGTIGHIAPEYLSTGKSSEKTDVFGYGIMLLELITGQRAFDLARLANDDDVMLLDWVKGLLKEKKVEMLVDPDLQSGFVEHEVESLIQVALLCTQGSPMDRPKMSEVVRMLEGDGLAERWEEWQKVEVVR
# In short: as §1
# LOC_OS04G41100-cb001 = test system: T2, LOC_OS04G41100-cb001
# T2 sequence (whole entry): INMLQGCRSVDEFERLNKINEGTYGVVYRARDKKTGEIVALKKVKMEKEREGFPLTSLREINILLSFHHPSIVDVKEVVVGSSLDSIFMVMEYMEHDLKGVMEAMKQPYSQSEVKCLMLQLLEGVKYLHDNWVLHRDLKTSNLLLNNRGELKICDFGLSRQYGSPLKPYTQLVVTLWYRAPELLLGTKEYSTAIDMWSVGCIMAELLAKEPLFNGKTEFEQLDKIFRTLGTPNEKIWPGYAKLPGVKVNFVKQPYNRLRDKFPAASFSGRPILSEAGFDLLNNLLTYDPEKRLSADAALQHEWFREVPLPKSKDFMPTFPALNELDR
# In short: as §1
# 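Note: purified Escherichia coli-expressed rice kinase domain construct.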
Compound,thermal shift delta Tm (LOC_OS01G57100-cb003) [°C],thermal shift delta Tm (LOC_OS01G60330-cb001) [°C],thermal shift delta Tm (LOC_OS01G60700-cb002) [°C],thermal shift delta Tm (LOC_OS01G63280-cb003) [°C],thermal shift delta Tm (LOC_OS01G67340-cb003) [°C],thermal shift delta Tm (LOC_OS01G70970-cb002) [°C],thermal shift delta Tm (LOC_OS02G07810-cb001) [°C],thermal shift delta Tm (LOC_OS02G08530-cb003) [°C],thermal shift delta Tm (LOC_OS02G14120-cb001) [°C],thermal shift delta Tm (LOC_OS02G17970-cb001) [°C],thermal shift delta Tm (LOC_OS02G45750-cb003) [°C],thermal shift delta Tm (LOC_OS02G54510-cb004) [°C],thermal shift delta Tm (LOC_OS03G04050-cb001) [°C],thermal shift delta Tm (LOC_OS03G12390-cb001) [°C],thermal shift delta Tm (LOC_OS03G27990-cb004) [°C],thermal shift delta Tm (LOC_OS03G50450-cb001) [°C],thermal shift delta Tm (LOC_OS03G50810-cb003) [°C],thermal shift delta Tm (LOC_OS04G35114-cb001) [°C],thermal shift delta Tm (LOC_OS04G38480-cb003) [°C],thermal shift delta Tm (LOC_OS04G41100-cb001) [°C]
Cc1ncc(CO)c(CO)c1O [Pyridoxine],-0.85,-0.2,-0.29,-0.26,0.08,0.33,-0.63,0.26,0.41,0.66,0.81,-0.02,0.53,-0.09,0.25,0.62,0.03,-0.36,0.12,0.24
CN1CCN(c2cccc(Nc3nc4c(-c5ccc(S(C)(=O)=O)cc5)cccn4n3)c2)CC1,0.76,13.8,0.45,0.49,1.35,0.37,0.59,1.34,6.3,0.48,2.02,0.36,0.44,0.47,1.72,2.95,1.65,2.23,1.42,0.46
Nc1ncccc1-c1nc2ccc(-c3ccccc3)nc2n1-c1ccc(C2(N)CCC2)cc1 [Miransertib (ARQ 092) HCl],-0.19,0.58,-0.42,-0.11,0.08,0.38,-1.04,0.49,1.05,-0.46,0.57,-0.18,0.2,-0.09,0.04,0.49,-0.05,0.38,0.6,0.18
CNC(=O)c1cc(Oc2ccc(NC(=O)Nc3cc(C(C)(C)C)nn3-c3ccc4ncccc4c3)c(F)c2)ccn1 [Rebastinib (DCC-2036)],2.72,1.36,0.84,11.5,0.32,3.62,1.36,2.28,8.15,1.32,12.3,6.64,0.59,5.55,0.52,0.33,5.06,0.84,2.8,5.27
CO[C@H]1C[C@@H]2CC[C@@H](C)[C@@](O)(O2)C(=O)C(=O)N2CCCC[C@H]2C(=O)O[C@H]([C@H](C)C[C@@H]2CC[C@@H](O)[C@H](OC)C2)CC(=O)[C@H](C)/C=C(\C)[C@@H](O)[C@@H](OC)C(=O)[C@H](C)C[C@H](C)/C=C/C=C/C=C/1C [Rapamycin (Sirolimus)],1.56,1.82,1.04,0.14,-0.59,0.17,0.45,0.43,1,0.46,0.22,0,0.5,0.3,0.16,0.2,-0.04,0.52,1.63,0.69
Cc1cc(Nc2cc(N3CCN(C)CC3)nc(/C=C/c3ccccc3)n2)n[nH]1,0.41,9.2,0.77,0.17,0.51,3.04,0.72,2.41,7.14,-0.1,4.69,2.74,0.21,4.05,2.48,8.43,7.16,6.22,1.95,1.86
CS(=O)(=O)c1ccc(-c2cnc(N)c(C(=O)Nc3ccccc3)n2)cc1,0.59,1.29,0.17,0.26,0.52,1.04,0.54,0.71,-0.32,-0.36,4.49,0.26,0.2,0.62,0.7,0.18,0.94,3.32,1.11,0.38
C=CC(=O)Nc1cccc(Oc2nc(Nc3ccc(N4CCN(C)CC4)cc3OC)ncc2Cl)c1,-0.16,0.75,0.6,0.05,-0.81,0.44,0.62,1.23,0.27,0.24,0.22,0.42,0.85,5.06,1.09,0.52,2.04,0.9,-0.58,0.39
NC(=O)c1ccc(N(C(N)=O)c2c(F)cccc2F)nc1-c1ccc(F)cc1F,-0.23,-0.16,0.91,-0.21,-0.08,0.4,0.66,0.7,-0.49,0.09,-0.83,-0.06,0.39,-0.04,0.18,0.14,0.25,0.57,-0.04,0.38
CN1CCN(c2nc(C3=C(c4c[nH]c5ccccc45)C(=O)NC3=O)c3ccccc3n2)CC1 [Sotrastaurin],2.03,0.97,0.76,0.55,0.35,0.69,0.94,1.16,1.17,0.29,1.74,0.21,0.22,0.18,0.49,0.36,1.38,1.49,0.76,0.51
CC(C)c1cnn2c(NCc3ccccc3)cc(NCCCCCCN)nc12,0.82,0.42,0.03,0.24,-0.22,0.19,0.44,0.66,-0.59,0.24,0.67,0.22,0.33,-0.19,0.14,0.34,0.19,0.56,-0.44,0.32
O=C1NCCc2[nH]c(-c3ccncc3)cc21,1.88,1.38,0.92,0.5,1.42,0.32,0.78,2.64,1.75,0.79,0.39,0.14,0.37,3.14,0.51,0.87,0.45,0.84,0.45,1.14
Cc1cc([C@@H](C)Nc2ccccc2C(=O)O)c2nc(N3CCOCC3)cc(=O)n2c1,1.15,0.75,0.5,0.68,-0.15,0,1.33,0.42,-0.15,0.98,0.61,0.49,0.29,0.3,0.29,0.63,0.56,0.73,0.55,0.37
